High-throughput results from PubChem.
Compounds with a hit are over-represented: about 1.2% of the library has one in this group of screens.
BRCT PPI red: BRCT-phosphoprotein interaction inhibition (red fluorophore). BRCT-phosphopeptide binding, red fluorescence polarization. Potency, µM (highest dose often 76.9 µM), for the others: at the top dose activity change, negative = inhibition, usual class: inhibitors. actives 0.03% (n = 75,000). P38398. AID 892; further: on the % scale 0 is the no-effect control and ±100 the full control effect
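Fluorescence polarization: 100 nM His-tagged BRCA1 BRCT with 100 nM TAMRA-labelled phospho-BACH1 decapeptide, phosphate buffer pH 7.3 with 150 mM NaCl, DTT, 0.01% Tween 20; 12 min RT. Binding inhibition seen as FP decrease.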
YjeE inh: YjeE (TsaE) inhibition, E. coli | P0AF67 | purified YjeE enzyme, qHTS inhibition assay | Potency, µM | actives 0.05% (n = 71,000) | AID 605
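Fluorescence polarization of a BODIPY Texas Red–ADP probe (2 uM) bound to purified YjeE (10 uM) was read after 15 min room-temperature incubation with compounds. Loss of polarization marks inhibitors; ADP serves as titrated control.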
BRCT PPI green: BRCA1 BRCT-phosphoprotein interaction inhibition | P38398 | Potency, µM (highest dose often 76.9 µM), for inactives: top-dose activity change, negative = inhibition, usual class: inhibitors | BRCA1 BRCT-phosphopeptide binding, green fluorescence polarization | actives 0.05% (n = 75,000) | AID 875;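 further: potency means the concentration at half of the fitted maximal effect; plate controls were peptide without protein for full effect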
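Fluorescence polarization: His-tagged BRCT (~35 kDa BRCA1 C-terminus, 250 nM) bound to 100 nM fluorescein-labeled phosphorylated 10-aa BACH1 peptide, pH 7.3 phosphate buffer with DTT and Tween 20. Compounds incubated 12 min at room temperature; inhibition read as lowered polarization.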
ERK AVP inh: inhibitors of vasopressin-stimulated ERK signaling pathway | Potency, µM (top dose mostly 57.5 µM), without a hit: at the highest dose activity, negative = inhibition, usual class: inhibitors | HEK293-V1b, vasopressin-stimulated pERK AlphaScreen | actives 0.99% (n = 72,000) | AID 995; further: potency means the concentration at half of the fitted maximal effect; on the % scale 0 is the no-effect control and ±100 the full control effect; nearly all actives have a fitted effect of over 55% in size
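Phosphorylated ERK1/2 detected via AlphaScreen bead proximity in lysates of V1b-expressing HEK293 cells given 25 nM vasopressin for 5 min after 30 min compound exposure (37 °C). AC50 from Hill equation; basal DMSO 0%, vasopressin 100%.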
DNA Pol III inh: blocks replication by bacterial DNA polymerase III holoenzyme. reconstituted DNA polymerase III holoenzyme replication, biochemical. Potency, µM (titrated, usually from 57.1 µM), inactives show at the highest dose activity change, negative = inhibition. actives 0.25% (n = 71,000); further: potency means the concentration at half of the fitted maximal effect; on the % scale 0 is the no-effect control and ±100 the full control effect
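Reconstituted *E. coli* holoenzyme (0.35 nM Pol III, 1 nM beta, 154 nM SSB, 2 nM primase) was preincubated with compound for 15 min at RT. Synthesis on 1.4 nM ssM13Gori ran 35 min, then was stopped with PicoGreen/EDTA and read as dsDNA fluorescence.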
Starred values were filed as active, the others as inactive; i = inactive; ? = inconclusive; . = no result shown; ! = repeats disagree; [ ] = dose if it differs, or a comment. The call rests on the fitted dose curve; in most records, active means well fitted curve in the direction sought with a large enough effect; inconclusive means small, poorly fitted or top-dose-only effect, or another doubt; inactive means no such curve, though single readings can be large; an effect the other way counts as inactive or inconclusive.

SMILES | BRCT PPI red | YjeE inh | BRCT PPI green | ERK AVP inh | DNA Pol III inh
CC(C)[C@]1(NC(=O)[C@H]2C=C3c4cccc5[nH]cc(c45)C[C@H]3N(C)C2)O[C@@]2(O)[C@H]3CCCN3C(=O)[C@H](Cc3ccccc3)N2C1=O | . | i | . | . | -4%
CC[C@H](CO)NC(=O)[C@H]1C=C2c3cccc4[nH]cc(c34)C[C@H]2N(C)C1 | . | i | . | . | -9%
N#CSCSC#N | -1% | i | -2% | 16µM* | -8%
C[C@@H]1OC(OC2C(OC3CC[C@@]4(C)C5CC=C6C7CC(C)(C)CC[C@@]7(C(=O)O)CCC6(C)C5(C)CCC4[C@]3(C)CO)OCC(O)C2O)C(O)C(O)C1O (stereo not given in full) | -3% | . | -3% | ? | .
CC(C)=CCCC1(C)C=Cc2c(O)c3c(c(CC=C(C)C)c2O1)OC12C(=CC4CC1C(C)(C)OC2(C/C=C(/C)C(=O)O)C4O)C3=O (stereo not given) | -3% | . | -3% | 5µM* | .
CN(N=O)c1ccc(O)c(O)c1 | 6.3µM* | i | 10µM* | -7% | 0.4µM*
COc1cc2c(cc1OC)-c1c(O)c(OC)cc3c1[C@@H](C2)N(C)CC3 | . | i | . | . | -22%
c1cc2cc(c1)C[n+]1ccc(c3ccccc31)NCc1ccc(cc1)CNc1cc[n+](c3ccccc13)C2 | -2% | i | 7% | 0% | 32µM*
[O]=[Cr](=[O])([OH])[O][Cr](=[O])(=[O])[OH] | -3% | i | -3% | 18% | 5µM*!
C=CC(C)=O | 1% | i | -1% | -3% | -6%
C[C@H](CCC(=O)O)[C@H]1CC[C@H]2[C@@H]3CC[C@@H]4C[C@H](O)CC[C@]4(C)[C@H]3CC[C@]12C | 36% | i | 1% | 40µM* | ?
C=CCn1c(O)c(C(C)=Nc2ccc(N(CC)CC)cc2)c(=O)[nH]c1=O | -1% | i | 0% | -20% | -4%
CN(C)[C@@H]1C(=O)C(C(N)=O)=C(O)[C@]2(O)C(=O)C3=C(O)c4c(O)cccc4[C@](C)(O)[C@H]3C[C@@H]12 | ? | i | ? | -1%[11.5 µM] | 3.2µM*
